Records with an inconclusive call do not appear. Activity calls are given as the source filed them. Calls follow the shape of the dose curve; as a rule, active = well fitted cell-killing curve with a large enough effect; inconclusive = small, poorly fitted or top-dose-only effect; inactive = no such curve, though single readings can be large or run the other way.
Potency is read from the fitted curve at half-maximal effect.

The nature of the test: qHTS of pediatric cancer cell lines to identify multiple opportunities for drug repurposing: Primary screen for NB1643 cells (AID 1347099). Also: nearly all actives have a fitted effect of over 50% in size. The settings on record: NB1643 neuroblastoma viability, CellTiter-Glo luminescence, 48 h; series mostly up to 46 µM. From the text:
Drug repurposing or repositioning has been offered as a strategy for drug development in oncology programs. This approach has special potential for childhood cancers and other rare or orphan diseases, where the expected return on new drug development has been a disincentive to pharmaceuticals. […] In this project we exploit the poly-pharmacology of drugs to discover new indications via phenotypic screening of a panel of 19 well-characterized cell lines derived from solid tumors seen in children and adolescents. The goal is to identify approved drugs with previously unrecognized anticancer properties that has the potential to reveal new mechanisms and biological processes involved in carcinogenesis or drug resistance. We employed a titration-based paradigm (quantitative high-throughput screening or qHTS), where all compounds were tested at multiple concentrations for their effect on cell viability. Concentration-response curves (CRCs) were derived directly from the primary screen, and both potency and efficacy values were used to identify compounds with robust bioactivity profiles. We screened the NIH Chemical Genomics Center (NCGC) Pharmaceutical Collection (NPC) and Mechanism Interrogation Plate (MIPE) small molecule collections of approved and investigational compounds against these cell lines; and measured metabolically active cells after 48 hours of compound treatment as a proxy for cell viability. […] Assay Submitter: Nathalia J. Martinez, National Center for Advancing Translational Sciences, National Institutes of Health, Rockville, MD, USA; email: natalia.martinez@nih.gov Shen, M et al. Quantitative high-throughput phenotypic screening of pediatric cancer cell lines identifies multiple opportunities for drug repurposing. Oncotarget 2017 Dec 19;9(4):4758-4772. PMID 29435139.
The cells were obtained from University of North Carolina (UNC), Pediatric Preclinical Testing Program (PPT), and Coriell Institute (CI). qHTS cell viability assay: Cells were assayed in growth media at a density of 500-1,000 cells/well. Five microliters of cells were dispensed into 1,536-well, white, solid-bottom, TC-treated plates (Greiner Bio One) using a multidrop dispenser and incubated at 37 degrees C, 5% CO2, under a humidified atmosphere for 5 hours. Twenty-three nanoliters of compounds and controls (neutral control DMSO or positive control bortezomib at final concentration of 2.3 µM) were subsequently transferred by Kalypsys pintool. For primary screens, the MIPE collection was tested at 11-point dilutions (final concentrations range from 0.78 nM to 46 µM) and the NPC collection at 8-point dilutions (final concentrations range from 0.59 nM to 46 µM). Compounds tested in follow-up screens were assayed at 11-point dilutions. Cells were incubated for 48 hours, followed by addition of 3 µL of CellTiter-Glo (Promega). After a 15 min incubation at room temperature, samples were analyzed for luminescence intensity using a ViewLux High-throughput CCD imager equipped with clear filters.
On to `Cc1cccc(C)c1OCC(C)N` (stereo not given), for which the Potency entry is “inactive”.
`N[C@H](CSC(c1ccccc1)(c1ccccc1)c1ccccc1)C(=O)O`: the Potency entry was “inactive”.
In the case of `C=C1C(=O)[C@@]23C(CC[C@@H]1[C@H]2O)[C@@]12CO[C@]3(O)[C@@H](O)[C@@H]1C(C)(C)CC[C@@H]2O` (stereo not given in full) it was 1.48 µM (active); in that of `CC(C)n1cnc2c(NCCCCCCNC(=O)OC(C)(C)C)nc(NCCO)nc21`, “inactive”; in that of `Cc1ccn(-c2ccc(-c3ncco3)cc2)c(=O)c1-c1ccc2nc(N)ncc2c1`, “inactive”.
In the case of `CC(C)(C)c1cc(C(=O)O)c(NC(=O)Nc2ccc3[nH]ncc3c2)s1` it was 23.5 µM (active); in that of `CCCCCNC(=O)N1CCC(CN(Cc2ccc(Cl)cc2)Cc2ccc([N+](=O)[O-])s2)C1` (stereo not given), 23.5 µM (active).
In the case of `CCCCCN(C)CCC(O)(P(=O)(O)O)P(=O)(O)O` it was “inactive”; in that of `O=C(O)CCC1CCC(c2cc(F)ccc2F)(S(=O)(=O)c2ccc(Cl)cc2)CC1` (stereo not given), 2.35 µM (active); in that of `CC(C)=CC[C@@H](O)C1=CC(=O)c2c(O)ccc(O)c2C1=O`, 3.32 µM (active).
Regarding `O=C(NCCN1CCOCC1)c1ccc(Cl)cc1`, the Potency entry is “inactive”.
For `CC(=Cc1ccccc1)C=C1SC(=S)N(CC(=O)O)C1=O`, the Potency entry is “inactive”.
In the case of `C=C1C(=O)OC2C=C(C)CCC=C(C)CCC12` (stereo not given) it was 23.5 µM (active); in that of `O=C(NCc1ccccc1)c1csc(Nc2ccncn2)n1`, 13.2 µM (active); in that of `CC(C(=O)O)c1ccc(-c2ccccc2)c(F)c1` (stereo not given), 26.4 µM (active).
In the case of `NCCS` it was “inactive”.
In the case of `CO[C@H]1C[C@@H]2CC[C@@H](C)[C@@](O)(O2)C(=O)C(=O)N2CCCC[C@@H]2C(=O)O[C@H]([C@H](C)C[C@@H]2CC[C@H](OC(=O)C(C)(CO)CO)[C@H](OC)C2)CC(=O)[C@H](C)C=C(C)[C@@H](O)[C@@H](OC)C(=O)[C@H](C)C[C@H](C)C=CC=CC=C1C` it was 23.5 µM (active); in that of `COc1cc2ncnc(Nc3ccc(F)c(Cl)c3)c2cc1OCCCN1CCOCC1`, 34 µM (active); in that of `COC[C@@H](c1ccc(C(F)(F)F)cc1)N1CCN(C2(C)CCN(C(=O)c3c(C)ncnc3C)CC2)C[C@H]1C`, 18.7 µM (active).
As for `CCC(=O)O[C@]1(C(=O)CO)CC[C@H]2[C@@H]3CCC4=CC(=O)CC[C@]4(C)[C@@H]3CC[C@@]21C`, the Potency result is “inactive”.
As for `COc1ccc(Cc2ccc(NC(N)=O)cc2)cc1-c1cccc(Cl)c1`, the figure is 16.6 µM (active).
For the compound `NS(=O)(=O)c1ccc(NC2=CC(=O)c3ccccc3C2=O)cc1`, the Potency is 18.7 µM (active).
In the case of `Nc1ncnc2c1nc(Cl)n2[C@@H]1O[C@H](CO)[C@@H](O)[C@@H]1O` it was 16.6 µM (active).
As for `O=C(O)CCc1nc(-c2ccccc2)c(-c2ccccc2)o1`, the entry is “inactive”.
In the case of `O=C(CCc1ccc(O)cc1)c1c(O)cc(O)cc1O[C@@H]1O[C@H](CO)[C@H](O)[C@H](O)[C@H]1O` it was 26.4 µM (active); in that of `CO[C@H]1C=CO[C@@]2(C)Oc3c(C)c(O)c4c(O)c(c5c(c4c3C2=O)NC2(CCN(CC(C)C)CC2)N=5)=NC(=O)C(C)=CC=C[C@H](C)[C@H](O)[C@@H](C)[C@@H](O)[C@@H](C)[C@H](OC(C)=O)[C@H]1C`, “inactive”; in that of `O=C1Nc2ccc(Cl)cc2C(C#CC2CC2)(C(F)(F)F)O1` (stereo not given), 23.5 µM (active).
With `C[C@H](NC(=O)c1sccc1OCc1ccc(Cl)cc1)c1ccccc1`, the Potency was 23.5 µM (active).
For the compound `CC(=O)N(C)C1(c2ccccc2)CCN(CCC[C@]2(c3ccc(Cl)c(Cl)c3)CCCN(C(=O)c3ccccc3)C2)CC1`, the Potency was 23.5 µM (active).
As for `O=C1C(Cl)=C(NCCN2CCOCC2)C(=O)c2ncccc21`, the figure is 9.35 µM (active); as for `c1ccc2c(Cc3c[nH]c4ccccc34)c[nH]c2c1`, 4.18 µM (active); as for `Cc1ccc(/C=N/NC(=O)c2ccccc2Oc2ccccc2)o1`, 18.7 µM (active).
In the case of `C=C1C(=O)OC(CCCCCCCC)C1C(=O)O` (stereo not given) it was “inactive”; in that of `COc1ncc(-c2ccc3nccc(-c4ccnnc4)c3c2)cc1NS(=O)(=O)c1ccc(F)cc1F`, 0.0662 µM (active).
In the case of `CCN(CC)C(=O)c1ccc(O)c(OC)c1` it was “inactive”; in that of `O=C(O)C=Cc1ccc(O)c(O)c1`, 20.9 µM (active).
Take `O=c1cc(N2CCOCC2)oc2c(-c3cccc4c3sc3ccccc34)cccc12`: the Potency was 5.26 µM (active).
As for `O=c1cc(CN2CCOCC2)occ1OCCCCCSc1ccnc2cc(C(F)(F)F)ccc12`, the Potency result was “inactive”.
As for `O=c1cc(-c2ccccc2)oc2cc(O)c(O)c(O)c12`, the entry is “inactive”; as for `N#CC1(c2ccc(NC(=O)c3cccnc3NCc3ccncc3)cc2)CCCC1`, “inactive”.

The record behind these values is PubChem BioAssay (NCATS).
